The test system of assay [1] is DLD1. In words: cell viability (CellTiter-Glo) relative to plate median (fraction of plate median); higher = more viable cells. Conditions: 5 µM; treatment time 24 h; reporter: 7TFP. In short, it runs like this: (§1)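 Normalisation used webcellHTS2 in additive mode without log transformation, scaling each well's luminescence to the plate median. The luminescence was firefly luciferase or CellTiterGlo, read on a Tecan F500 from parallel plates of colorectal cancer cells stably transduced with lentiviral TCF/Wnt firefly luciferase reporters. Those cells had been given library compounds at a final 5 µM for 24 h, and two independent replicates were averaged.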
Background: In ATP-based viability assays light output follows the ATP content of the culture.

The subject of assay [2] is HCT116. The description is as above. Conditions: 5 µM; treatment time 24 h; reporter: TCF4/Wnt. In short, it runs like this: as §1
In assay [3] the test system is SW480. The description is as above. Conditions: 5 µM; treatment time 24 h; reporter: 7TFP. The method, boiled down: as §1
For assay [4], the system named is DLD1. Kind of assay: TCF/Wnt firefly luciferase reporter signal relative to plate median (fraction of plate median); higher = higher Wnt reporter signal. Particulars: 5 µM; treatment time 24 h; reporter: 7TFP. In short, it runs like this:
as §1

Assay [5] has as its system SW480. The assay is described as above. Conditions: 5 µM; treatment time 24 h; reporter: 7TFP. The method, boiled down:
as §1

Assay [6] relates to DLD1. In words: cell viability (CellTiter-Glo) relative to plate median (fraction of plate median); higher = more viable cells. Particulars: 10 µM, treatment time 24 h. The method, boiled down:
(§2)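 Colorectal cancer cell lines carrying stably transduced lentiviral TCF/Wnt firefly luciferase reporters (7TFP or TCF4/Wnt) were plated in 384-well plates and treated 24 h later with kinase inhibitor library compounds at a final 10 µM for 24 h. Firefly luciferase or CellTiterGlo luminescence was read on parallel plates with a Tecan F500 reader. Signals were normalised per well to the plate median in webcellHTS2 (additive, no log transformation), and values are the mean of two independent replicates.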

In assay [7] the test system is HCT116. Described as above. Particulars: 10 µM; treatment time 24 h; reporter: TCF4/Wnt. In short, it runs like this: as §2
Assay [8] concerns SW480. The assay is described as above. Particulars: 10 µM; treatment time 24 h; reporter: 7TFP. The method, boiled down:
as §2

The subject of assay [9] is DLD1. Kind of assay: TCF/Wnt firefly luciferase reporter signal relative to plate median (fraction of plate median); higher = higher Wnt reporter signal. Particulars: 10 µM, treatment time 24 h. In short, it runs like this:
as §2
In general terms: A reporter such as luciferase makes a cellular process visible.

In assay [10] the test system is HCT116. The assay is described as above. Conditions: 10 µM; treatment time 24 h; reporter: TCF4/Wnt. The method, boiled down: as §2
The subject of assay [11] is SW480. Described as above. Conditions: 10 µM; treatment time 24 h; reporter: 7TFP. In short, it runs like this: as §2

± gives the standard deviation of the averaged measurements.

Turning to `CN1C[C@H](C(=O)N[C@]2(C)O[C@@]3(O)[C@@H]4CCCN4C(=O)[C@H](Cc4ccccc4)N3C2=O)C=C2c3cccc4[nH]cc(c34)C[C@H]21`, the values for the cell viability in assay [1], in [2] and in assay [3] were 0.967 ± 0.09, 1.11 ± 0.078 and 1.03 ± 0.042, respectively. Besides, the “TCF/Wnt firefly luciferase reporter signal” value in assay [4] amounted to 1.23 ± 0.25; in assay [5], 1.16 ± 0.078.
As to `O=C1CC[C@@]2(O)[C@H]3Cc4ccc(O)c5c4[C@@]2(CCN3CC2CC2)[C@H]1O5`, the cell viability in assay [1] worked out at 1.02 ± 0.093; in assay [2] it was 0.914 ± 0.19; in assay [3], 1.04 ± 0.035. For the same compound, the results for the “TCF/Wnt firefly luciferase reporter signal” value in assay [4] and in assay [5] were 0.985 ± 0.12 and 1.03 ± 0.028, respectively.
The corresponding values for `CC[C@@H](C(=O)[C@@H](C)[C@@H](O)[C@H](C)[C@@H]1O[C@@H]([C@@H](CC)C(=O)O)CC[C@@H]1C)[C@H]1O[C@]2(C=C[C@@H](O)[C@]3(CC[C@@](C)([C@H]4CC[C@](O)(CC)[C@H](C)O4)O3)O2)[C@H](C)C[C@@H]1C` are 0.948 ± 0.14, 0.978 ± 0.073, 1.07 ± 0.05, 0.783 ± 0.11 and 0.897 ± 0.089.
In the case of `CCC1(CC)C(=O)C=CNC1=O`, the cell viability stood at 0.965 ± 0.016 in [1], 0.923 ± 0.025 in assay [2] and 0.926 ± 0.013 in assay [3]. Further, the “TCF/Wnt firefly luciferase reporter signal” value in [4] amounted to 1.02 ± 0.09; in assay [5], 1.07 ± 0.021.
Take `COC[C@H]1OC(=O)c2coc3c2[C@@]1(C)C1=C(C3=O)[C@@H]2CCC(=O)[C@@]2(C)C[C@H]1OC(C)=O` [Wortmannin]: the cell viability in assay [6] (reporter: 7TFP) turned out to be 0.844 ± 0.016; in assay [6] (reporter: TCF4/Wnt), 0.8345 ± 0.0064; in assay [7], 0.733 ± 0.091; in [8], 0.963 ± 0.035. In addition, the “TCF/Wnt firefly luciferase reporter signal” value in assay [9] (reporter: 7TFP) stood at 0.662 ± 0.033; in assay [9] (reporter: TCF4/Wnt), 0.821 ± 0.059; in [10], 0.699 ± 0.021; in assay [11] it was 0.856 ± 0.54.
Take `CC[C@@H](C)C(=O)O[C@H]1[C@H](O)[C@H]2[C@@H](CN3C[C@@H](C)CC[C@H]3[C@@]2(C)O)[C@@H]2C[C@]34O[C@]5(O)[C@@H](OC(=O)[C@](C)(O)[C@@H](C)O)CC[C@@]3(C)[C@@H]5[C@@H](OC(C)=O)[C@@H](OC(C)=O)[C@H]4[C@@]21O` (stereo in doubt): the cell viability amounted to 1.03 ± 0.035 in assay [1], 1.17 ± 0.085 in [2] and 1.08 ± 0.028 in assay [3]. For the same compound, the “TCF/Wnt firefly luciferase reporter signal” value in assay [4] was found to be 1.18 ± 0.092; in assay [5] it was 1.08 ± 0.071.
The corresponding values for `C[C@@H]1O[C@@H](O[C@H]2C[C@@H](O)[C@]3(CO)[C@H]4[C@H](O)C[C@]5(C)[C@@H](C6=CC(=O)OC6)CC[C@]5(O)[C@@H]4CC[C@]3(O)C2)[C@H](O)[C@H](O)[C@H]1O` are 0.99 ± 0.085, 0.401 ± 0.29, 1.02 ± 0.14, 0.128 ± 0.13 and 0.146 ± 0.12.
With `C[C@]12CCC(=O)C(O)=C1CC[C@@H]1[C@@H]2CC[C@]2(C)C(=O)CC[C@@H]12`, the cell viability in [1] was 0.956 ± 0.011; in assay [2], 0.996 ± 0.076; in assay [3], 0.9485 ± 0.0021. Moreover, the results for the “TCF/Wnt firefly luciferase reporter signal” value in assay [4] and in assay [5] were 1.01 ± 0.023 and 1.01 ± 0.073, respectively.
For the compound `CC(C)c1cc2c(c(O)c1O)[C@@]1(C(=O)O)CCCC(C)(C)[C@@H]1CC2`, the cell viability is 0.981 ± 0.013 in assay [1], 1.03 ± 0.079 in assay [2] and 1.03 ± 0.021 in [3]. The “TCF/Wnt firefly luciferase reporter signal” value was 1.03 ± 0.021 in assay [4] and 0.944 ± 0.11 in [5].
As for `COc1cc2c(cc1OC)[C@@H]1C(=O)c3ccc4oc(C(C)C)cc4c3O[C@@H]1CO2`, the results for the cell viability in [1], in assay [2] and in assay [3] were 0.923 ± 0.052, 0.875 ± 0.14 and 0.75 ± 0.021, respectively. The “TCF/Wnt firefly luciferase reporter signal” value in assay [4] amounted to 0.974 ± 0.028; in assay [5], 0.749 ± 0.052.
With `CC(NC(C)(C)C)C(=O)c1cccc(Cl)c1` (stereo unspecified), the cell viability in assay [1] is 1.02 ± 0.037; in [2] it was 1.02 ± 0.021; in assay [3], 1.02 ± 0.021. Also, the “TCF/Wnt firefly luciferase reporter signal” value in assay [4] turned out to be 1.11 ± 0.057; in assay [5] it was 1.02 ± 0.11.
As to `C/C=C/[C@H]1O[C@@](O)([C@@H](C)[C@H](O)[C@H](C)[C@H]2OC(=O)/C(OC)=C/C(C)=C/[C@@H](C)[C@@H](O)[C@@H](CC)[C@@H](O)[C@H](C)C/C(C)=C/C=C/[C@@H]2OC)C[C@@H](O[C@H]2C[C@@H](O)[C@H](OC(N)=O)[C@@H](C)O2)[C@@H]1C` [Concanamycin A], the cell viability in assay [1] worked out at 0.886 ± 0.095; in assay [2] it was 0.998 ± 0.059; in [3], 1.04 ± 0.035. For the same compound, the “TCF/Wnt firefly luciferase reporter signal” value in [4] was 0.806 ± 0.2; in [5] it was 0.9 ± 0.12.
On to `CC(C)(C)c1cc(C=C(C#N)C#N)cc(Br)c1O`, for which the cell viability in assay [6] (reporter: 7TFP) amounted to 0.79 ± 0.03; in assay [6] (reporter: TCF4/Wnt) it was 0.804 ± 0.18; in assay [7] it was 0.966 ± 0.16; in assay [8] it was 0.91 ± 0.035. Besides, the “TCF/Wnt firefly luciferase reporter signal” value in [9] (reporter: 7TFP) worked out at 1.2 ± 0.092; in [9] (reporter: TCF4/Wnt), 1.07 ± 0.18; in [10] it was 1.38 ± 0.25; in assay [11], 1.3 ± 0.11.
Consider `C=C1C[C@@H]2[C@H](CC[C@]3(C)C(=O)CC[C@@H]23)[C@@]2(C)C=CC(=O)C=C12`, for which the cell viability in [1] stood at 1.03 ± 0.11; in [2], 1.12 ± 0.05; in [3], 1.02 ± 0.031. Further, the “TCF/Wnt firefly luciferase reporter signal” value came out at 0.961 ± 0.17 in [4] and 1.02 ± 0.13 in assay [5].
The corresponding values for `C[C@@H](CO)NC(=O)[C@@H]1C=C2c3cccc4[nH]cc(c34)C[C@H]2N(C)C1` are 0.983 ± 0.067, 1.01 ± 0.061, 0.939 ± 0.052, 1.09 ± 0.099 and 0.98 ± 0.026.
In the case of `CN[C@@H]1[C@@H](O)[C@@H](O[C@@H]2[C@@H](O)[C@H](O[C@H]3O[C@H]([C@@H](C)O)[C@@H](O)[C@H](O)[C@H]3N)[C@@H](N)C[C@H]2N)OC[C@]1(C)O`, the cell viability worked out at 1.075 ± 0.0071 in [1], 1.04 ± 0.035 in [2] and 1.08 ± 0.071 in [3]. Also, the “TCF/Wnt firefly luciferase reporter signal” value in assay [4] worked out at 0.964 ± 0.12; in [5], 1.08 ± 0.085.
The corresponding values for `O=[N+]([O-])O[C@@H]1CO[C@H]2[C@@H]1OC[C@@H]2O` are 0.98 ± 0.018, 1.06 ± 0.028, 1.02 ± 0.03, 0.989 ± 0.28 and 0.915 ± 0.12.
On to `Cc1cc(O)cc2oc(=O)c3c(O)cc(O)cc3c12` [Alternariol], for which the cell viability in [1] came out at 0.914 ± 0.017; in assay [2], 0.919 ± 0.013; in [3], 1.01 ± 0.03. Also, the “TCF/Wnt firefly luciferase reporter signal” value amounted to 0.861 ± 0.12 in [4] and 0.992 ± 0.097 in [5].
Consider `O=c1ccc2c(O)c3ccoc3cc2o1`, for which the cell viability was 1.005 ± 0.0071 in [1], 0.8825 ± 0.005 in [2] and 1.02 ± 0.028 in assay [3]. In addition, the entries for the “TCF/Wnt firefly luciferase reporter signal” value in assay [4] and in assay [5] were 0.926 ± 0.037 and 0.886 ± 0.034, respectively.
The corresponding values for `CC(=O)O[C@H]1C[C@H](O[C@H]2[C@@H](O)C[C@H](O[C@H]3[C@@H](O)C[C@H](O[C@H]4CC[C@@]5(C)[C@H](CC[C@@H]6[C@@H]5C[C@@H](O)[C@]5(C)[C@@H](C7=CC(=O)OC7)CC[C@]65O)C4)O[C@@H]3C)O[C@@H]2C)O[C@H](C)[C@H]1O[C@@H]1O[C@H](CO)[C@@H](O)[C@H](O)[C@H]1O` are 0.65 ± 0.044, 0.636 ± 0.0042, 0.851 ± 0.078, 0.264 ± 0.13 and 0.584 ± 0.057.
`O=C1C(Cl)=C(Cl)C(=O)C(Cl)=C1Cl`: the cell viability turned out to be 0.967 ± 0.061 in assay [1], 0.977 ± 0.033 in assay [2] and 0.991 ± 0.028 in assay [3]. Besides, the entries for the “TCF/Wnt firefly luciferase reporter signal” value in assay [4] and in [5] were 0.997 ± 0.16 and 1.02 ± 0.065, respectively.
For the compound `N=C(NCCC[C@H](N)C(=O)O)N[N+](=O)[O-]`, the cell viability came out at 0.944 ± 0.14 in assay [1], 0.966 ± 0.047 in assay [2] and 0.9515 ± 0.0064 in assay [3]. Besides, the “TCF/Wnt firefly luciferase reporter signal” value in [4] worked out at 1.07 ± 0.05; in assay [5] it was 0.947 ± 0.09.

(Values after the supplement of paper PMC6522484.)
